# PubChem BioAssay (NCATS)
# Results filed as inconclusive are left out. Where a call stands in place of a potency, no number is given. A number with no mark means an inactive call. Active and inactive are the calls of the source. Calls follow the shape of the dose curve; as a rule, active = well fitted cell-killing curve with a large enough effect; inconclusive = small, poorly fitted or top-dose-only effect, or effect the other way; inactive = no such curve, though single readings can be large or run the other way.
# Columns and labels:
# [1] = Quantitative High-Throughput drug screen in 47 multiple myeloma cell lines against the NCATS MIPE library collection: MM1R_ATCC cell viability assay (AID 1918981); also: nearly all actives have a fitted effect of over 35% in size; also: potency is read from the fitted curve at half-maximal effect
# Method in brief: (§1)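 Myeloma cells (500/well) treated with MIPE 4.0 compounds for 48 h at 37 °C, 5% CO2. Viability read as ATP via CellTiter-Glo luminescence after 5 min at RT; DMSO-only wells = 100%, media-only = 0% viability.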
# [2] = Quantitative High-Throughput drug screen in 47 multiple myeloma cell lines against the NCATS MIPE library collection: LP1_DSMZ cell viability assay (AID 1918982); also: nearly all actives have a fitted effect of over 35% in size; also: potency is read from the fitted curve at half-maximal effect
# Method in brief: as §1
# [3] = Quantitative High-Throughput drug screen in 47 multiple myeloma cell lines against the NCATS MIPE library collection: KMS28PE_JCRB cell viability assay (AID 1918983); also: nearly all actives have a fitted effect of over 35% in size; also: potency is read from the fitted curve at half-maximal effect
# Method in brief: as §1
# [4] = Quantitative High-Throughput drug screen in 47 multiple myeloma cell lines against the NCATS MIPE library collection: OCIMY5_PLB cell viability assay (AID 1918988); also: nearly all actives have a fitted effect of over 65% in size; also: potency is read from the fitted curve at half-maximal effect
# Method in brief: as §1
# [5] = Quantitative High-Throughput drug screen in 47 multiple myeloma cell lines against the NCATS MIPE library collection: OPM1_PLB cell viability assay (AID 1918989); also: nearly all actives have a fitted effect of over 40% in size; also: potency is read from the fitted curve at half-maximal effect
# Method in brief: as §1
# [6] = Quantitative High-Throughput drug screen in 47 multiple myeloma cell lines against the NCATS MIPE library collection: XG6_PLB cell viability assay (AID 1919865); also: nearly all actives have a fitted effect of over 40% in size; also: potency is read from the fitted curve at half-maximal effect
# Method in brief: as §1
# [7] = Quantitative High-Throughput drug screen in 47 multiple myeloma cell lines against the NCATS MIPE library collection: XG1_PLB cell viability assay (AID 1919866); also: nearly all actives have a fitted effect of over 35% in size; also: potency is read from the fitted curve at half-maximal effect
# Method in brief: as §1
# [8] = Quantitative High-Throughput drug screen in 47 multiple myeloma cell lines against the NCATS MIPE library collection: VP6_DJ cell viability assay (AID 1919867); also: nearly all actives have a fitted effect of over 40% in size; also: potency is read from the fitted curve at half-maximal effect
# Method in brief: as §1
# [9] = Quantitative High-Throughput drug screen in 47 multiple myeloma cell lines against the NCATS MIPE library collection: OPM2_DSMZ cell viability assay (AID 1919872); also: nearly all actives have a fitted effect of over 30% in size; also: potency is read from the fitted curve at half-maximal effect
# Method in brief: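 Luminescent ATP measurement with CellTiter-Glo gives viability, scaled between DMSO-only wells (100%) and media-only wells (0%). Cells, 500 per well, faced library compounds for 48 hours at 37C.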
# [10] = Quantitative High-Throughput drug screen in 47 multiple myeloma cell lines against the NCATS MIPE library collection: KMS28BM_JCRB cell viability assay (AID 1919874); also: nearly all actives have a fitted effect of over 35% in size; also: potency is read from the fitted curve at half-maximal effect
# Method in brief: as §1
# [11] = Quantitative High-Throughput drug screen in 47 multiple myeloma cell lines against the NCATS MIPE library collection: PE2_PLB cell viability assay (AID 1919869); also: nearly all actives have a fitted effect of over 35% in size; also: potency is read from the fitted curve at half-maximal effect
# Method in brief: as §1
# [12] = Quantitative High-Throughput drug screen in 47 multiple myeloma cell lines against the NCATS MIPE library collection: PCM6_Riken cell viability assay (AID 1919870); also: nearly all actives have a fitted effect of over 30% in size; also: potency is read from the fitted curve at half-maximal effect
# Method in brief: as §1
# [13] = Quantitative High-Throughput drug screen in 47 multiple myeloma cell lines against the NCATS MIPE library collection: RPMI8226_ATCC cell viability assay (AID 1919871); also: nearly all actives have a fitted effect of over 30% in size; also: potency is read from the fitted curve at half-maximal effect
# Method in brief: as §1
# [14] = Quantitative High-Throughput drug screen in 47 multiple myeloma cell lines against the NCATS MIPE library collection: KMS11_JCRBsus cell viability assay (AID 1919873); also: nearly all actives have a fitted effect of over 50% in size; also: potency is read from the fitted curve at half-maximal effect
# Method in brief: as §1
# [15] = Quantitative High-Throughput drug screen in 47 multiple myeloma cell lines against the NCATS MIPE library collection: KMS34_JCRB cell viability assay (AID 1918985); also: nearly all actives have a fitted effect of over 40% in size
# Method in brief: as §1
# [16] = Quantitative High-Throughput drug screen in 47 multiple myeloma cell lines against the NCATS MIPE library collection: OCIMY7_PLB cell viability assay (AID 1918987); also: nearly all actives have a fitted effect of over 65% in size; also: potency is read from the fitted curve at half-maximal effect
# Method in brief: as §1
# [17] = Quantitative High-Throughput drug screen in 47 multiple myeloma cell lines against the NCATS MIPE library collection: L363_DSMZ cell viability assay (AID 1918984); also: nearly all actives have a fitted effect of over 40% in size; also: potency is read from the fitted curve at half-maximal effect
# Method in brief: as §1
# [18] = Quantitative High-Throughput drug screen in 47 multiple myeloma cell lines against the NCATS MIPE library collection: SKMM1_PLB cell viability assay (AID 1919863); details: SKMM1 myeloma viability, CellTiter-Glo ATP, 48 h; viability: active compounds read low; also: nearly all actives have a fitted effect of over 35% in size; also: potency is read from the fitted curve at half-maximal effect; as to viability: series mostly up to about 46 µM
# Method in brief: as §1
# [19] = Quantitative High-Throughput drug screen in 47 multiple myeloma cell lines against the NCATS MIPE library collection: UTMC2_PLB cell viability assay (AID 1919868); also: nearly all actives have a fitted effect of over 55% in size; also: potency is read from the fitted curve at half-maximal effect
# Method in brief: as §1
# [20] = Quantitative High-Throughput drug screen in 47 multiple myeloma cell lines against the NCATS MIPE library collection: U266_ATCC cell viability assay (AID 1919864); also: nearly all actives have a fitted effect of over 35% in size; also: potency is read from the fitted curve at half-maximal effect
# Method in brief: as §1
compound,measurement,setting,value
Cc1ncc([N+](=O)[O-])n1CCO,Potency,[1],inactive
same,Potency,[2],inactive
same,Potency,[3],inactive
same,Potency,[4],inactive
same,Potency,[5],inactive
same,Potency,[6],inactive
same,Potency,[7],inactive
same,Potency,[8],inactive
same,Potency,[9],inactive
same,Potency,[10],inactive
Cc1onc(-c2ccccc2Cl)c1C(=O)N[C@@H]1C(=O)N2[C@@H]1SC(C)(C)[C@@H]2C(=O)O,Potency,[1],inactive
same,Potency,[2],inactive
same,Potency,[3],inactive
same,Potency,[4],inactive
same,Potency,[5],inactive
same,Potency,[6],inactive
same,Potency,[7],inactive
same,Potency,[8],inactive
same,Potency,[11],inactive
same,Potency,[12],inactive
same,Potency,[13],inactive
same,Potency,[9],inactive
same,Potency,[14],inactive
same,Potency,[10],inactive
CC(=O)CC(c1ccccc1)c1c(O)c2ccccc2oc1=O (stereo unspecified),Potency,[1],inactive
same,Potency,[2],inactive
same,Potency,[3],inactive
same,Potency,[15],inactive
same,Potency,[16],inactive
same,Potency,[5],inactive
same,Potency,[6],inactive
same,Potency,[8],inactive
same,Potency,[11],inactive
same,Potency,[13],inactive
same,Potency,[14],inactive
same,Potency,[10],inactive
CN1CCN(c2c(F)cc3c(=O)c(C(=O)O)cn(CCF)c3c2F)CC1,Potency,[1],inactive
same,Potency,[2],inactive
same,Potency,[3],inactive
same,Potency,[17],inactive
same,Potency,[5],inactive
same,Potency,[7],inactive
same,Potency,[11],inactive
same,Potency,[9],inactive
same,Potency,[10],inactive
CC(C)NCC(O)c1ccc(NS(C)(=O)=O)cc1 (stereo unspecified),Potency,[1],inactive
same,Potency,[2],inactive
same,Potency,[3],inactive
same,Potency,[5],inactive
same,viability,[18],159%
same,Potency,[6],inactive
same,Potency,[19],inactive
same,Potency,[11],inactive
same,Potency,[12],inactive
same,Potency,[9],inactive
same,Potency,[10],inactive
CCN(CC)CC#CCOC(=O)C(O)(c1ccccc1)C1CCCCC1 (stereo unspecified),Potency,[1],inactive
same,Potency,[3],inactive
same,Potency,[7],inactive
same,Potency,[19],inactive
same,Potency,[11],inactive
same,Potency,[9],inactive
CC(C)OC(=O)OCOP(=O)(CO[C@H](C)Cn1cnc2c(N)ncnc21)OCOC(=O)OC(C)C,Potency,[1],11.8 µM (active)
same,Potency,[2],inactive
same,Potency,[4],3.72 µM (active)
same,Potency,[5],inactive
same,Potency,[20],16.6 µM (active)
same,Potency,[12],16.6 µM (active)
same,Potency,[9],inactive
same,Potency,[14],inactive
same,Potency,[10],14.8 µM (active)
O[C@@H](CNC[C@H](O)[C@H]1CCc2cc(F)ccc2O1)[C@@H]1CCc2cc(F)ccc2O1,Potency,[1],26.4 µM (active)
same,Potency,[17],16.6 µM (active)
same,Potency,[4],20.9 µM (active)
same,Potency,[5],26.4 µM (active)
same,Potency,[18],18.7 µM (active)
same,Potency,[20],26.4 µM (active)
same,Potency,[6],13.2 µM (active)
same,Potency,[7],20.9 µM (active)
same,Potency,[8],14.8 µM (active)
same,Potency,[19],20.9 µM (active)
same,Potency,[11],26.4 µM (active)
same,Potency,[13],20.9 µM (active)
same,Potency,[9],18.7 µM (active)
same,Potency,[10],18.7 µM (active)
CC1=CC(=O)c2ccccc2C1=O,Potency,[1],9.35 µM (active)
same,Potency,[2],23.5 µM (active)
same,Potency,[16],33.2 µM (active)
same,Potency,[4],16.6 µM (active)
same,Potency,[5],23.5 µM (active)
same,Potency,[18],16.6 µM (active)
same,Potency,[20],18.7 µM (active)
same,Potency,[7],23.5 µM (active)
same,Potency,[8],16.6 µM (active)
same,Potency,[11],4.18 µM (active)
same,Potency,[12],18.7 µM (active)
same,Potency,[9],20.9 µM (active)
same,Potency,[14],18.7 µM (active)
COc1cnc(NS(=O)(=O)c2ccc(N)cc2)nc1,Potency,[1],inactive
same,Potency,[3],inactive
same,Potency,[4],inactive
same,viability,[18],141%
same,Potency,[20],inactive
same,Potency,[8],20.9 µM (active)
same,Potency,[11],inactive
same,Potency,[13],inactive
same,Potency,[9],inactive
O=C(NCC1CN(c2ccc(N3CCOCC3=O)cc2)C(=O)O1)c1ccc(Cl)s1 (stereo unspecified),Potency,[1],inactive
same,Potency,[3],inactive
same,Potency,[16],inactive
same,Potency,[5],inactive
same,viability,[18],135%
same,Potency,[20],inactive
same,Potency,[6],inactive
same,Potency,[7],inactive
same,Potency,[19],inactive
same,Potency,[11],inactive
same,Potency,[13],inactive
same,Potency,[9],inactive
same,Potency,[10],inactive
CNNCc1ccc(C(=O)NC(C)C)cc1,Potency,[1],11.8 µM (active)
same,Potency,[3],13.2 µM (active)
same,Potency,[4],16.6 µM (active)
same,Potency,[5],inactive
same,Potency,[18],9.35 µM (active)
same,Potency,[20],inactive
same,Potency,[6],inactive
same,Potency,[7],inactive
same,Potency,[8],inactive
same,Potency,[11],inactive
same,Potency,[12],inactive
same,Potency,[9],8.33 µM (active)
same,Potency,[10],inactive
CC1=NN(c2ccccc2)C(=O)C1,Potency,[1],inactive
same,Potency,[3],inactive
same,Potency,[16],inactive
same,Potency,[5],inactive
same,Potency,[6],7.43 µM (active)
same,Potency,[11],inactive
same,Potency,[13],inactive
same,Potency,[9],inactive
same,Potency,[10],inactive
COc1cc2c(Nc3ccc(Br)cc3F)ncnc2cc1OCC1CCN(C)CC1,Potency,[1],23.5 µM (active)
same,Potency,[3],16.6 µM (active)
same,Potency,[4],18.7 µM (active)
same,Potency,[5],6.62 µM (active)
same,Potency,[20],20.9 µM (active)
same,Potency,[6],7.43 µM (active)
same,Potency,[7],7.43 µM (active)
same,Potency,[13],23.5 µM (active)
CC1CC2C3CCC4=CC(=O)C=C[C@]4(C)[C@@]3(F)[C@@H](O)C[C@]2(C)[C@@]1(O)C(=O)CO (stereo partly specified),Potency,[1],inactive
same,Potency,[3],0.0935 µM (active)
same,Potency,[4],2.64 µM (active)
same,Potency,[5],2.35 µM (active)
same,Potency,[6],inactive
same,Potency,[7],inactive
same,Potency,[8],0.209 µM (active)
same,Potency,[11],inactive
same,Potency,[12],0.118 µM (active)
same,Potency,[13],0.0296 µM (active)
same,Potency,[9],inactive
same,Potency,[10],inactive
Cn1nnc2c(C(N)=O)ncn2c1=O,Potency,[1],inactive
same,Potency,[2],inactive
same,Potency,[5],inactive
same,Potency,[6],inactive
same,Potency,[7],inactive
same,Potency,[11],inactive
same,Potency,[12],inactive
same,Potency,[13],inactive
same,Potency,[9],inactive
same,Potency,[14],inactive
CN1CCCC(n2nc(Cc3ccc(Cl)cc3)c3ccccc3c2=O)CC1 (stereo unspecified),Potency,[1],2.35 µM (active)
same,Potency,[3],13.2 µM (active)
same,Potency,[17],9.35 µM (active)
same,Potency,[16],1.18 µM (active)
same,Potency,[4],1.18 µM (active)
same,Potency,[5],2.64 µM (active)
same,Potency,[18],20.9 µM (active)
same,Potency,[20],2.64 µM (active)
same,Potency,[7],1.48 µM (active)
same,Potency,[8],1.48 µM (active)
same,Potency,[19],1.87 µM (active)
same,Potency,[11],7.43 µM (active)
same,Potency,[14],1.32 µM (active)
same,Potency,[10],0.372 µM (active)
